Data on 91 compounds can be found in PubChem BioAssay AID463173 (ICCB-Longwood Screening Facility, Harvard Medical School, 2010).

Hit rate of the full screen: of about 52,000 compounds, about 4,300 (8.3%) were called active. The list comes from a sample in which actives are over-represented; it also holds similar structures and randomly drawn compounds. Values without a mark were called inactive. No stated cut-off is given here; in the data, active means survival mostly below about 52% (no sharp cut-off); inactive means mostly above about 56%.

The test concerns DeltatarO mutant. The test can be described thus: growth inhibition of S. aureus wild type versus tarO mutant, primary screen, teichoic acid synthesis inhibitors, RN4220, OD600 (AID 463173). Particulars: OD600, 18 h, hits give low values, screened at 18.75 µg/mL (by protocol).
Turning to `CCOCCCNC(=O)C1CCCN(c2ncnc3onc(C)c23)C1` (stereo unspecified), the survival was 68%.

Consider `CCC(C(=O)NCc1ccccc1OC)n1nc(C)n2c(cc3sccc32)c1=O` (stereo unspecified), for which the survival was 82%.

In the case of `CCOCCCNC(=O)c1ccc(-c2nc(CS(=O)(=O)c3ccccc3)c(C)o2)cc1`, the survival was 66%.

With `COc1ccccc1CNc1ncnc2c1nc1n2CCCC1`, the survival is 80%.

As to `CCN1CCN(c2ccc(NC(=O)COc3ccccc3)cc2)CC1`, the survival is 106%.

Take `CCCCC(=O)OC1=C(C(=O)c2ccccc2)N(C)S(=O)(=O)c2ccccc21`: the survival is 104%.

In the case of `Cc1ccc(CNC(=O)Cn2c(SCC(=O)Nc3ccc(F)cc3)nc3ccccc32)cc1`, the survival was 126%.

`CCC(=O)N1c2ccccc2CC1C(=O)NCc1cccc(OC)c1OC` (stereo unspecified): the survival is 84%.

For the compound `COc1ccc(S(=O)(=O)Nc2cc(-c3cn4ccc(C)cc4n3)ccc2C)cc1OC`, the survival is 62%.

With `COC(=O)c1c(NC(=O)CS(=O)(=O)c2ccc(C)cc2)sc2c1CCCCC2`, the survival was 76%.

Take `CCOC(=O)c1ccccc1NC(=O)CCOc1ccccc1`: the survival is 22% (active).

In the case of `Cc1cc(C(=O)Nc2c(C)nn(Cc3ccc(F)cc3)c2C)no1`, the survival is 156%.

For the compound `Cc1ccc(NC(=O)CSc2ncc(S(=O)(=O)c3ccc(C(C)C)cc3)c(=O)[nH]2)cc1C`, the survival is 87%.

Take `CCOC(=O)c1ccc(N2C(=O)c3n[nH]c(-c4ccco4)c3C2c2ccc(O)c(OC)c2)cc1` (stereo unspecified): the survival was 118%.

In the case of `O=C(CCn1ccc2cc(S(=O)(=O)N3CCCC3)ccc21)NCc1ccccc1F`, the survival is 94%.

In the case of `Cc1ccc(N)cc1N(C)C`, the survival is 78%.

Turning to `CCOc1cc(-c2ccc(OC(=O)c3ccccc3Cl)c(OC)c2)cc(=O)c2c(C)oc(C)c12`, the survival is 69%.

`CCOC(=O)c1ccc(N2C(=O)c3n[nH]c(-c4ccco4)c3C2c2ccc(C)cc2)cc1` (stereo unspecified): the survival was 69%.

Regarding `Cc1ccc(-c2cn3c(n2)sc2cc(C(=O)NCCC4=CCCCC4)ccc23)cc1`, the survival is 56%.

On to `Cc1ccc(C)c(CN2C(=O)CSc3ccc(C(=O)NCc4ccc(F)cc4)cc32)c1`, for which the survival is 46% (active).

With `CC1=C(C(=O)Nc2ccc(C)cc2C)C(c2ccc(Br)cc2)n2ncc(C(=O)Nc3cccc(C)c3)c2N1` (stereo unspecified), the survival is 128%.

With `CCCN1CCN(CCCNC(=O)c2ccc3c(c2)sc2nc(-c4ccc(OCC)cc4)cn23)CC1`, the survival is 28% (active).

For the compound `CCCCCC(=O)N(c1ccc(OCC)cc1)S(=O)(=O)c1ccc2c(c1)n(C)c(=O)n2C`, the survival is 111%.

`CCN1C(=O)C2(C(C#N)=C(N)SC(N)=C2C#N)c2ccccc21`: the survival is 2% (active).

Consider `Cc1cc(C)cc(NC(=O)Nc2cccs2)c1`, for which the survival is 26% (active).

`COc1ccccc1NC(=O)C1=C(C)NC2=C(C(=O)CCC2)C1c1cc2c(cc1Br)OCO2` (stereo unspecified): the survival is 44% (active).

On to `COc1ccc(Nc2ncnc3c2nc2n3CCCC2)cc1Cl`, for which the survival is 80%.

As for `Cc1cc2c(cc3c(SCc4ccc(Cl)cc4)nnc(C)n32)o1`, the survival is 57%.

Consider `Cc1cc(C)cc(NC(=O)N2CCC(N3CCN(Cc4ccccc4)C(=O)C3=O)CC2)c1`, for which the survival is 77%.

On to `O=C(CN1C(=O)COc2ccc(S(=O)(=O)N3CCCCCC3)cc21)NCc1ccc(Cl)cc1`, for which the survival was 113%.

For the compound `CCN(c1cccc(C)c1)S(=O)(=O)c1cc2c(cc1C)n(C)c(=O)c(=O)n2C`, the survival is 85%.

Turning to `Cc1ccc(N2CCN(C(=O)c3cnn(-c4ccc(C)c(C)c4)c3C3CCNCC3)CC2)c(C)c1`, the survival was 55%.

On to `CCOc1ccccc1NS(=O)(=O)c1c(C(=O)OC)sc2cccc(F)c12`, for which the survival is 20% (active).

On to `CCCC(=O)N1CCCC(c2nc(-c3cccs3)no2)C1` (stereo unspecified), for which the survival is 107%.

Regarding `CSCCC(NS(=O)(=O)c1cccs1)C(=O)Nc1ccc(C)c(Cl)c1` (stereo unspecified), the survival was 74%.

With `c1ccc(-c2cn(-c3ccccc3)c3ncnc(N4CCN(c5ccccc5)CC4)c23)cc1`, the survival was 90%.

As for `CCOc1ccc(CNC(=O)Cn2c(=O)c3cccn3c3cccnc32)cc1`, the survival is 70%.

Turning to `O=C(NCCc1ccccc1)c1ccc2c(c1)CCN2S(=O)(=O)c1ccc(Br)cc1`, the survival was 67%.

Consider `Cc1ccc(Nc2c3c(nc4nncn24)CCC3)cc1`, for which the survival was 62%.

`CCCCC(=O)N1c2ccccc2C(C)(c2ccccc2)CC1(C)C` (stereo unspecified): the survival is -3% (active).

With `Cc1ccc2c(CNCCc3ccccc3)c(C(=O)O)n(Cc3ccccc3C)c2c1`, the survival was 6% (active).

On to `CC(=O)Nc1cc(C(=O)NCc2ccc(F)cc2)ccc1Sc1ccc(C)cc1`, for which the survival is 94%.

Regarding `O=C(Nc1cccc(-c2nc3ccccc3o2)c1)c1cc([N+](=O)[O-])ccc1N1CCOCC1`, the survival is 42% (active).

Turning to `O=C(NC12CCC(O)C(SC1)/C2=N/O)c1ccccc1` (stereo unspecified), the survival was 98%.

`CC(=O)Nc1ccccc1-c1nc2ccccc2n(C(C)C(=O)Nc2ccccc2C(F)(F)F)c1=O` (stereo unspecified): the survival is 98%.

In the case of `CCCn1c(CNC(=O)c2ccc(F)cc2)nc2ccccc21`, the survival was 76%.

Consider `Cc1ccc(CNC(=O)Cn2c(=O)ccc3cc(S(=O)(=O)N4CCCC4)ccc32)cc1`, for which the survival is 92%.

Take `CC(C)(C)OC(=O)N1CCC(c2c(C(=O)O)cnn2-c2ccc(F)cc2F)CC1`: the survival was 87%.

`COc1ccc(/C=C/C(=O)Nc2ccc(Cl)c(Cl)c2)cc1`: the survival is 66%.

`O=C(COc1ccc(Cl)cc1)OCc1cc(=O)n2nc(-c3cccs3)sc2n1`: the survival is -4% (active).

In the case of `COc1ccc(-c2nc3ccccc3n2Cc2ccccc2)cc1`, the survival was -1% (active).

On to `O=c1oc2ccccc2cc1-c1cn2cc(Cc3ccccc3F)sc2n1`, for which the survival was 49% (active).

In the case of `COc1ccc(Nc2nc(N)c3cc(OC)c(OC)cc3n2)cc1`, the survival was 87%.

Turning to `O=C1NC(c2ccccc2)/C(=C(\O)c2ccccc2)C1=O` (stereo unspecified), the survival is 70%.

`CCn1c2ccccc2c2cc(CN3CCN(Cc4cccc(Cl)c4)CC3)ccc21`: the survival was -1% (active).

Take `COc1ccc(-c2nnc3n2N(C(C)=O)C(c2ccc(Cl)c(Cl)c2)=C(C(C)=O)S3)cc1`: the survival was 20% (active).

As to `CC1CCN(C(=O)c2cc(-c3ccc(Cl)cc3)on2)CC1`, the survival was 66%.

Turning to `CCCN(CCC)CC(O)Cn1cc(/C=C/C(=O)c2ccc(Br)cc2)c2ccccc21` (stereo unspecified), the survival was 66%.

Regarding `CCc1cccc(C)c1Nc1c(-c2cccc(O)c2)nc2nc(C)cc(C)n12`, the survival is 66%.

In the case of `COc1ccc(-c2cc(C(F)F)n3ncc(C(=O)Nc4cc(OC)ccc4OC)c3n2)cc1`, the survival was 51% (active).

As for `O=C(COc1cccc(Cl)c1)N1CCC(c2nc3ccccc3s2)CC1`, the survival was 44% (active).

For the compound `CCN1C(=O)N(CC)C2NC(=S)NNC21` (stereo unspecified), the survival was 91%.

Consider `CCN(CC)S(=O)(=O)c1ccc(C(=O)NCCSc2c(-c3ccc(F)cc3)[nH]c3ccccc23)cc1`, for which the survival is 69%.

Regarding `CCc1cccc(NC(=O)c2cc3c(=O)[nH]c4ccccc4c3n2C)c1`, the survival is 89%.

`Cc1ccc(-n2nc3c(=O)n(CCCC(=O)NCc4ccccc4C)nc(C)c3c2C)cc1`: the survival was 120%.

For `CCOCCc1nn2c(=O)cc(COC(=O)c3ccc(NC(=O)c4ccc(F)cc4)cc3)nc2s1`, the survival is 32% (active).

On to `CCn1ccc2cc(S(=O)(=O)N3CCC(C(=O)NCc4ccc(F)cc4)CC3)ccc21`, for which the survival is 85%.

As to `COCCN(CCOC)c1ncnc2c1c(-c1ccccc1)cn2-c1ccc(C)c(Cl)c1`, the survival is 67%.

Take `Cc1cc(=O)n2c(C(=O)Nc3ccc(F)c(Cl)c3)c(C(=O)Nc3cccc(C)c3C)sc2n1`: the survival is 65%.

For the compound `O=C(CSc1ncn(-c2ccccc2)n1)NC1CCCCC1`, the survival is 61%.

As to `COc1ccc(N(C)C(=O)c2cn(C3CCCCC3)c(=O)c3c2c2ccccc2n3C)cc1`, the survival is 67%.

`COCCNC(=O)c1cc(-c2cccc(Cl)c2)on1`: the survival is 134%.

For `O=C(COCc1cc(-c2ccc3c(c2)OCO3)on1)NCc1ccc(F)cc1`, the survival was 85%.

Regarding `COc1ccc(CNc2nc(-c3ccc(Cl)cc3)nn2C(=O)c2ccccc2)cc1`, the survival was 36% (active).

With `CCCCN(Cc1ccccc1)C(=O)c1oc(=O)c2ccccc2c1-c1ccc(C)cc1`, the survival was 8% (active).

For the compound `COc1cccc(C(=O)Nc2cccc(C(=O)OCc3cc(=O)n4nc(C(C)C)sc4n3)c2)c1`, the survival was 101%.

As for `Cc1ccc(C)c(NC(=O)CC2NCCNC2=O)c1` (stereo unspecified), the survival was 79%.

On to `CCOc1cccc(OCCCn2c(-c3ccc(Br)cc3)nc3ccccc3c2=O)c1`, for which the survival was 64%.

In the case of `O=C1C2C3C=CC(C3)C2C(=O)N1CCN1C(=O)C2C3C=CC(C3)C2C1=O` (stereo unspecified), the survival was 101%.

Regarding `CCCN(CCC)C(=O)CSc1c2c(nc3ccc(Cl)cc13)CCCC2`, the survival was 38% (active).

With `O=C(NCc1ccc(F)cc1)c1cc2n(n1)CCCN(Cc1ccc(F)cc1)C2=O`, the survival was 64%.

In the case of `Cc1cc(Nc2cccc(Cl)c2C)n2nc(Cc3ccccc3)nc2n1`, the survival is 49% (active).

For `CSc1ccc(CCNC(=O)c2cc3cc4cc(C)ccc4nc3s2)cc1`, the survival is 144%.

Turning to `CCC1CCCCN1C(=O)CSc1nnc(-c2ccc(OC)c(OC)c2)o1` (stereo unspecified), the survival is 71%.

Take `CCOC(=O)c1cc(OC(=O)c2cc(OC)cc(OC)c2)n(-c2ccccc2)n1`: the survival is 62%.

Consider `CC(C)c1ccc2occ(CC(=O)Nc3ccccc3Cl)c2c1`, for which the survival was 85%.

Take `COc1ccc(N2CCN(C(=O)CN3C(=O)COc4ccc(S(=O)(=O)N5CCC(C)CC5)cc43)CC2)cc1`: the survival was 81%.

In the case of `CCCCCOc1ccc(/C=C/C(=O)Nc2sc3c(c2C(=O)OCC)CCC3)cc1OC`, the survival was 66%.

As for `O=C(NCc1ccccc1F)C1CCN(Cc2cc3ccccc3n2Cc2cccc(Cl)c2)CC1`, the survival is 78%.

On to `c1ccc2c(c1)n1cnnc1c1nncn21`, for which the survival is 85%.

Take `COc1ccc(NC(=O)c2c(NCc3cccc(OC)c3)sc3c2CCCC3)cc1`: the survival was 86%.
